Inconclusive results are not listed. The source made the active and inactive calls. The calls were made as follows: active = hit-call score of the fitted dose curve at least 0.9, where 1 is the maximum; inconclusive = response in the unintended direction; inactive = score below 0.9.
What was measured:
[1] = TOX21_p53_BLA_p2_viability: Viability Assessment in the Tox21 HCT-116 p53 Agonism Beta-lactamase Assay, Phase 2 (AID 2283591);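 also: actives lower the ATP signal meaning cytotoxicity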
Summary of the method: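 Cytotoxicity readout: CellTiter-Glo ATP luminescence, 30 min at room temperature, after the beta-lactamase read. Cells were HCT116 exposed 16 h at 37C to compounds pin-transferred at 217-fold dilution from DMSO stocks.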

[2] = target: Cellular tumor antigen p53 (Homo sapiens) (UniProt P04637); experiment: TOX21_p53_BLA_p2_ratio: Tox21 HCT-116 p53 Agonism Beta-lactamase Assay, Ratio, Phase 2 (AID 2283592)
Chain of Cellular tumor antigen p53 (Homo sapiens) (P04637 whole entry, looked up): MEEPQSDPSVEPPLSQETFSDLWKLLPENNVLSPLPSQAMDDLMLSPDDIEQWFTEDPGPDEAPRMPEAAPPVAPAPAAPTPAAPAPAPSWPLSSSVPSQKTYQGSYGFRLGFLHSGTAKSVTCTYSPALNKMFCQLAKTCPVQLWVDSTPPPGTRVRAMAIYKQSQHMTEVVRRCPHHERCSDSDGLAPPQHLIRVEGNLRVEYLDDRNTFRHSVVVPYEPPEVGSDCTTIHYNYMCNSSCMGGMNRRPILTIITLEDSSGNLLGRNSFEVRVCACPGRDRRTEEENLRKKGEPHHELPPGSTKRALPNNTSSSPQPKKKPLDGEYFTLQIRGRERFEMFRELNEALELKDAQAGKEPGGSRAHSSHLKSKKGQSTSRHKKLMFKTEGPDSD
Summary of the method: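 First, HCT116 reporter cells settle for 5 h at 37C. Next, DMSO compound solutions are pinned in (217-fold dilution) and left 16 h. Finally, CCF4-AM substrate is loaded 2 h at room temperature and the 460/530 nm ratio read.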

[3] = TOX21_p53_BLA_p3_viability: Viability Assessment in the Tox21 HCT-116 p53 Agonism Beta-lactamase Assay, Phase 3 (AID 2283593);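 also: cells exposed to compound for 16 h before reading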
Summary of the method: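 Cellular ATP was quantified by CellTiter-Glo luminescence, read after 30 min at room temperature. Beforehand, HCT116 cells (4000/well) received compound 5 h post-seeding, 217-fold diluted from DMSO, then incubated 16 h at 37C.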

[4] = TOX21_p53_BLA_p5_viability: Viability Assessment in the Tox21 HCT-116 p53 Agonism Beta-lactamase Assay, Phase 5 (AID 2283600)
Summary of the method: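 Decreased CellTiter-Glo luminescence denotes lost viability. Exposure: 16 h at 37C, 5% CO2, with compounds from DMSO stocks diluted 217-fold in wells of 4000 cells.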

[5] = target: Cellular tumor antigen p53 (Homo sapiens) (UniProt P04637); experiment: TOX21_p53_BLA_p4_ratio: Tox21 HCT-116 p53 Agonism Beta-lactamase Assay, Ratio, Phase 4 (AID 2283601)
Summary of the method: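 Signal is the blue/green (460nm/530nm) ratio of cleaved versus uncleaved CCF4-AM substrate, read after 2 h substrate loading. Cells were HCT116 carrying the p53-responsive beta-lactamase reporter, dosed 16 h at 37C, 5% CO2; CellTiter-Glo measured in parallel.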

[6] = target: Cellular tumor antigen p53 (Homo sapiens) (UniProt P04637); experiment: TOX21_p53_BLA_p5_ratio: Tox21 HCT-116 p53 Agonism Beta-lactamase Assay, Ratio, Phase 5 (AID 2283599)
Summary of the method: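 Beta-lactamase reporter ratio (blue 460 nm over green 530 nm, 405 nm excitation) after 2 h CCF4-AM loading, in HCT-116 cells exposed 16 h at 37 C to compounds pinned at 217-fold dilution. Increases relative to DMSO baseline scored.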

[7] = target: Cellular tumor antigen p53 (Homo sapiens) (UniProt P04637); experiment: TOX21_p53_BLA_p3_ratio: Tox21 HCT-116 p53 Agonism Beta-lactamase Assay, Ratio, Phase 3 (AID 2283596)
Summary of the method: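 Cells were seeded at 4000/well, rested 5 h at 37C, then dosed with DMSO compound solutions (217-fold dilution) for 16 h. CCF4-AM substrate was loaded for 2 h at room temperature, and the 460/530 nm emission ratio was fitted for gain of signal versus DMSO.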

[8] = TOX21_p53_BLA_p4_viability: Viability Assessment in the Tox21 HCT-116 p53 Agonism Beta-lactamase Assay, Phase 4 (AID 2283597);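 also: hits lower the luminescence signal meaning cytotoxicity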
Summary of the method: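 4000 HCT116 cells per well; 5 h attachment; compounds from DMSO, 217-fold dilution; 16 h at 37C. Then CCF4-AM, 2 h RT, followed by CellTiter-Glo, 30 min RT, luminescence. Decrease = cytotoxicity.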

Measured: outcome

O=C(OC(=O)c1ccccc1)c1ccccc1
inactive: [1] | [2] | [3] | [4] | [5]

O=C1c2ccccc2C(=O)C1c1ccc(Br)cc1
inactive: [1] | [2] | [3] | [4] | [5]

NC(=O)c1ccccc1N
inactive: [1] | [2] | [3] | [4]

CCCCCCCCCCCCCCCCCCOP(=O)([O-])OC1CC[N+](C)(C)CC1
inactive: [1] | [2] | [3] | [6] | [5]

C[Si](C)(C)C
inactive: [1] | [2] | [3] | [6] | [5]

Cn1c(=O)c2[nH]c(Br)nc2n(C)c1=O
not listed: [7] | [8]
inactive: all other assays above

Cc1cc(C)c(NC(=O)CN(CC(=O)O)CC(=O)O)c(C)c1Br
not listed: [7] | [8]
inactive: all other assays above

OCCCCCCO
not listed: [3] | [5]
inactive: all other assays above

C[N+](C)(C)CCOC(=O)CCC(=O)OCC[N+](C)(C)C
inactive: [1] | [2] | [7] | [8] | [6]

CCCCCCOc1ccccc1C(N)=O
not listed: [3] | [5]
inactive: all other assays above

Cc1cc(O)c2c(O)c3c(O)cccc3cc2c1
not listed: [3] | [5]
inactive: all other assays above

CN(C)c1ccc(/C=C/c2ccc([N+](=O)[O-])cc2)cc1
inactive: [1] | [2] | [7] | [8]

CO/N=C(\C(=O)N[C@@H]1C(=O)N2C(C(=O)[O-])=C(C[n+]3ccc(N)n3CCO)CS[C@H]12)c1csc(N)n1
not listed: [3] | [5]
inactive: all other assays above

NC(=O)[C@H]1O[C@@H](O)[C@H](O)[C@@H](O)[C@@H]1O
not listed: [3] | [5]
inactive: all other assays above

c1ccc2cc(C3=NCCN3)ccc2c1
inactive: [1] | [2] | [7] | [8] | [6]

CCN(CC)CCOc1ccc2nc(N(C)C)sc2c1
not listed: [3] | [5]
inactive: all other assays above

CC(C)(C)C1(CCc2ccc(Cl)cc2)CO1 (configuration not stated)
not listed: [3] | [5]
inactive: all other assays above

— PubChem BioAssay (EPA / NIEHS)
